PubChem BioAssay (EPA / NIEHS)
Several values for one entry are separate records, joined by “and”; a condition that tells them apart may be missing. Equal values may be shown once. Some compounds were tested as several samples or in several runs, with calls that do not always agree. Activity calls are given as the source filed them. The calls were made as follows: active = hit-call score of the fitted dose curve at least 0.9, where 1 is the maximum; inactive = score below 0.9.

What was measured:
[1] = molecular target: Transcription factor E2F1 (Homo sapiens) (UniProt Q01094); test: ATG_E2F_CIS: Attagene CIS-FACTORIAL HepG2 Assay for human E2F Transcription Factor 1 (AID 2282935); settings: HepG2 Attagene cis-reporter, E2F reporter RNA transcripts; actives raise or lower the signal
Outline: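 Liver-derived HepG2 cells expressing transfected promoter-driven reporter units received test chemical for 24 hours. Signal gains or losses were fitted bidirectionally against DMSO.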

[2] = ATG_E_Box_CIS: Attagene CIS-FACTORIAL HepG2 Assay for human Enhancer Box (E-box) (AID 2282936); settings: HepG2 E-box cis-reporter transcription, actives raise or lower the signal
Outline: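 In this cell-based setup, HepG2 cells bearing transfected promoter-driven reporter units were exposed to chemicals for 24 h; reporter transcripts were amplified, 6-FAM-labelled, cut with HpaI and sized by capillary electrophoresis.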

[3] = ATG_M_61_CIS: Attagene CIS-FACTORIAL HepG2 Assay for M61 Transcription Factor (Internal Marker) (AID 2282937); settings: HepG2 Attagene CIS-FACTORIAL M61 internal marker reporter; actives raise or lower the signal
Outline: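 Readout is reporter mRNA by RT-PCR, fluorescent primer extension and capillary electrophoresis, with gain or loss fitted relative to DMSO. Transfected HepG2 cells carrying endogenous-TF-driven cis reporters were exposed to chemicals for 24 hours.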

[4] = ATG_EGR_CIS: Attagene CIS-FACTORIAL HepG2 Assay for human Early Growth Response 1 (EGR1) (AID 2282938); settings: HepG2 Attagene CIS-FACTORIAL EGR reporter mRNA; actives raise or lower the signal
Outline: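 After 24 h compound exposure, RNA from reporter-transfected HepG2 cells was reverse-transcribed, PCR-amplified, fluorescently labelled and resolved by capillary electrophoresis. EGR1 reporter transcript changes, up or down, were fitted against DMSO, reflecting endogenous transcription-factor activity.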

[5] = ATG_M_19_CIS: Attagene CIS-FACTORIAL HepG2 Assay for M19 Transcription Factor (Internal Marker) (AID 2282939); settings: HepG2 Attagene CIS-FACTORIAL M19 internal marker reporter; actives raise or lower the signal
Outline: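 Background-control endpoint from a multiplexed HepG2 reporter panel. Cells carrying cis-regulated reporter constructs are treated 24 h, then reporter transcripts are amplified, fluorescently labelled and sized by capillary electrophoresis. DMSO defines baseline.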

[6] = ATG_ERE_CIS: Attagene CIS-FACTORIAL HepG2 Assay for Estrogen Response Element (ERE) (AID 2282940); settings: HepG2 ERE cis-reporter, Attagene RNA transcript; actives raise or lower the signal
Outline: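 Cells used were human hepatoma HepG2, transfected with multiple reporter transcription units under cis-regulatory promoters. Reporter mRNA, read 24 h post-dosing via fluorescent RT-PCR products on capillary electrophoresis, was fitted bidirectionally relative to DMSO.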

[7] = ATG_Ets_CIS: Attagene CIS-FACTORIAL HepG2 Assay for human Erythroblast Transformation Specific (ETS) (AID 2282941); settings: HepG2 ETS cis-reporter transcription, actives raise or lower the signal
Outline: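 RT-PCR/capillary electrophoresis fluorescence read-out of reporter mRNA; HepG2 transient multi-reporter transfection; 24 h compound exposure; gain or loss of signal fitted bidirectionally relative to DMSO.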

[8] = molecular target: Hepatocyte nuclear factor 3-beta (Homo sapiens) (UniProt Q9Y261); test: ATG_FoxA2_CIS: Attagene CIS-FACTORIAL HepG2 Assay for human Forkhead box A2 (FOXA2) (AID 2282942); settings: HepG2 cis-reporter transcription factor activity, 24 h; actives raise or lower the signal
Outline: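 Endogenous transcription factor activity is captured via cis-element-driven reporter transcripts in transfected HepG2. Total RNA taken at 24 h post-dosing; labelled RT-PCR products resolved by capillary electrophoresis. Gain or loss fitted versus DMSO.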

[9] = ATG_FoxO_CIS: Attagene CIS-FACTORIAL HepG2 Assay for human Forkhead box O (FoxO) (AID 2282943); settings: HepG2 Attagene cis-reporter, FoxO element, mRNA; actives raise or lower the signal
Outline: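 HepG2 cells transiently transfected with cis-element-driven reporter units report endogenous FoxO activity. After 24 h chemical exposure, reporter mRNA quantified by RT-PCR, fluorescent labeling, HpaI digestion and capillary electrophoresis; bidirectional fit versus DMSO.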

[10] = ATG_GATA_CIS: Attagene CIS-FACTORIAL HepG2 Assay for human GATA Binding Protein (AID 2282944); settings: HepG2 GATA cis-element reporter, Attagene multiplex mRNA; actives raise or lower the signal
Outline: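 Endogenous transcription factor activity was captured through cis-promoter-driven reporters in transfected HepG2 cells. After 24 h exposure, reporter transcripts were quantified by RT-PCR with fluorescent capillary electrophoresis, and responses fitted both directions against DMSO.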

Chain of Transcription factor E2F1 (Homo sapiens) (Q01094 whole entry, looked up): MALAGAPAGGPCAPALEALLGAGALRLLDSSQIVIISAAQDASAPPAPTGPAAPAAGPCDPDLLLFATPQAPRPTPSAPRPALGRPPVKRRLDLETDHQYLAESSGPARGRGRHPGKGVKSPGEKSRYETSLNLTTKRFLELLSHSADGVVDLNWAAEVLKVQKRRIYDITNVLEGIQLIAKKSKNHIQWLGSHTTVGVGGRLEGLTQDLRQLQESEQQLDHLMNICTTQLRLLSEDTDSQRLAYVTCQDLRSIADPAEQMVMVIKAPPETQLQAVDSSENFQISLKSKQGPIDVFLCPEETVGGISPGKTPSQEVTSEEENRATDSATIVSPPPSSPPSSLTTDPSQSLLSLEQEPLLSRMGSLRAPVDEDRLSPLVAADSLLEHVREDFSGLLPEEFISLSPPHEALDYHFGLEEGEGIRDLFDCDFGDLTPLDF
Chain of Hepatocyte nuclear factor 3-beta (Homo sapiens) (Q9Y261 whole entry, looked up): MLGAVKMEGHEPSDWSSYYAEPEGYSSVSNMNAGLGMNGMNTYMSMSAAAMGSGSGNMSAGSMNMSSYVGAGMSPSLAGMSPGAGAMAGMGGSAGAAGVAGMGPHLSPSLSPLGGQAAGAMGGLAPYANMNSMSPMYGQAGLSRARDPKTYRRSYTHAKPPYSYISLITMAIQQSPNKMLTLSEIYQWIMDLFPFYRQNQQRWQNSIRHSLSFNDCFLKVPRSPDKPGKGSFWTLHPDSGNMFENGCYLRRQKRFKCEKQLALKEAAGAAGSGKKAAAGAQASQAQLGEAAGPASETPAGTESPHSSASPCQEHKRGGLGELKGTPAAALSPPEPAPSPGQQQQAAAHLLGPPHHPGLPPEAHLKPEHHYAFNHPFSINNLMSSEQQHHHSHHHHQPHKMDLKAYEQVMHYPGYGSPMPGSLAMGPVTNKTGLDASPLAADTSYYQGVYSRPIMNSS

SMILES	outcome [1]	outcome [2]	outcome [3]	outcome [4]	outcome [5]	AC50 [6]	outcome [6]	outcome [7]	outcome [8]	outcome [9]	outcome [10]	AC50 [2]	AC50 [4]	AC50 [3]	AC50 [7]	AC50 [10]	AC50 [8]
FC(F)C(F)(F)COCC1CO1 (stereo not given)	inactive	inactive	inactive	inactive	inactive	118 µM (active)	inactive	inactive	inactive	inactive	inactive						
C=CCc1cc(S(=O)(=O)c2ccc(O)c(CC=C)c2)ccc1O	inactive		inactive		inactive	1.12 µM (active)		inactive	inactive	inactive	inactive	55.6 µM (active)	45.8 µM (active)				
C=CN1CCCC1=O	inactive	inactive	inactive	inactive	inactive		inactive	inactive	inactive	inactive	inactive						
COc1cc(C(C)C)c2c(c1)S(=O)(=O)N(COc1cc(=O)n3cccc(OCCN4CCCCC4)c3n1)C2=O	inactive	inactive			inactive		inactive		inactive	inactive			2.75 µM (active)	12.3 µM (active)	2.02 µM (active)	14.1 µM (active)	
O=C(O)c1cccc(C(=O)O)c1	inactive	inactive	inactive	inactive	inactive		inactive	inactive	inactive	inactive	inactive						
c1ccc2c(c1)-c1cccc3c1c-2cc1ccccc13	inactive	inactive	inactive	inactive	inactive	0.929 µM (active)	inactive	inactive	inactive	inactive	inactive						
Cc1nc(-c2ccccn2)ncc1C(=O)Nn1cc(C)c2cc(F)ccc21	inactive	inactive	inactive	inactive	inactive		inactive	inactive	inactive	inactive	inactive						
OC(O)(C(F)C(O)(O)C(F)(F)F)C(F)(F)F	inactive	inactive	inactive	inactive	inactive	150 µM (active)	inactive	inactive	inactive	inactive	inactive						
CCCCC(CC)C(=O)OCCOCCOCCOC(=O)C(CC)CCCC (stereo not given)	inactive	inactive	inactive	inactive	inactive		inactive	inactive	inactive	inactive	inactive						
CC(C)CCCCCCOC(=O)C1CCCCC1C(=O)OCCCCCCC(C)C (stereo not given)	inactive	inactive	inactive	inactive	inactive		inactive	inactive	inactive	inactive	inactive						
COCc1nnc(-c2ccc[n+]([O-])c2)n1-c1c(Cl)c(Cl)cc2[nH]c(=O)c(=O)[nH]c12	inactive	inactive	inactive	inactive	inactive		inactive	inactive	inactive	inactive	inactive						
C[C@]12C=CC(=O)C=C1CC[C@H]1[C@@H]3C[C@@H](O)[C@](O)(C(=O)CO)[C@@]3(C)C[C@H](O)[C@@]12F	inactive	inactive	inactive	inactive	inactive	17.8 µM (active)		inactive	inactive	inactive	inactive						
OCC(CO)(CO)CO	inactive	inactive	inactive	inactive	inactive	100 µM (active)	inactive	inactive	inactive	inactive	inactive						
c1ccc2ncccc2c1	inactive	inactive	inactive	inactive	inactive		inactive	inactive	inactive	inactive	inactive						
NC(N)=O	inactive	inactive	inactive	inactive	inactive		inactive	inactive	inactive	inactive	inactive						
CCc1ccc(O)c(C(C)(C)C)c1	inactive	inactive	inactive	inactive	inactive		inactive	inactive	inactive	inactive	inactive						
NCC(F)(F)C(F)(F)C(F)(F)C(F)(F)F	inactive	inactive	inactive	inactive	inactive		inactive	inactive	inactive	inactive	inactive						
FC(F)(F)COC(OCC(F)(F)F)OCC(F)(F)F	inactive	inactive	inactive	inactive	inactive		inactive	inactive	inactive	inactive	inactive						
CC1(C)C(=O)N(Cl)C(=O)N1Cl	inactive	inactive	inactive	inactive	inactive		inactive	inactive	inactive	inactive	inactive						
Nc1ccn([C@@H]2O[C@H](CO)[C@@H](O)[C@@H]2O)c(=O)n1	inactive	inactive	inactive	inactive	inactive	6.66 µM (active)		inactive	inactive	inactive	inactive						
OCc1c[nH]c2ccccc12	inactive	inactive	inactive	inactive	inactive	8.17 µM (active) [middle of 5 runs]		inactive	inactive	inactive	inactive						1.72 µM (active) and 512 nM (active) and 1.85 µM (active)
